The nature of assay [1]: ATG_NFI_CIS: Attagene CIS-FACTORIAL HepG2 Assay for human Nuclear Factor I (NFI) (AID 2282989). The conditions noted are these: HepG2 cis-regulatory reporter, NFI response element transcription; actives raise or lower the signal. In short, it runs like this:
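Reporter transcripts were measured by RT-PCR with fluorescent primer extension and capillary electrophoresis 24 h post-treatment. HepG2 cells carried transiently transfected cis-regulated reporter constructs reporting endogenous factor activity; gain or loss fitted against DMSO baseline.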

The target in assay [2] is Myc proto-oncogene protein (Homo sapiens) (UniProt P01106). The experiment in a line: ATG_Myc_CIS: Attagene CIS-FACTORIAL HepG2 Assay for human Myelocytomatosis (Myc) Proto-Oncogene Transcription Factor (AID 2282990). To be noted: HepG2, Attagene cis-reporter transcription factor activity; actives raise or lower the signal. In a few lines:
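HepG2 cells transiently transfected with multiple cis-promoter-driven reporter transcription units, so endogenous TF activity is read. After 24 h compound exposure, reporter mRNA was quantified by RT-PCR, 6-FAM labelling, HpaI digestion and capillary electrophoresis; bidirectional fit versus DMSO.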

Assay [3] is described as follows: ATG_NRF2_ARE_CIS: Attagene CIS-FACTORIAL HepG2 Assay for human Nuclear Factor Erythroid 2 Related Factor 2 (NFR2) response to Antioxidant Response Elements (ARE) (AID 2282992). To be noted: HepG2 Attagene ARE/NRF2 reporter, transcription factor activity; actives raise or lower the signal. In short, it runs like this: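 HepG2 cells transiently transfected with multiplexed cis-element reporter constructs, 24 h after chemical dosing; reporter mRNA quantified by RT-PCR, fluorescent primer extension, HpaI digestion and capillary electrophoresis. Bidirectional fit relative to DMSO.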

The nature of assay [4]: ATG_Oct_MLP_CIS: Attagene CIS-FACTORIAL HepG2 Assay for human Octamer-Binding Transcription Factor (Oct) (AID 2282993). The conditions noted are these: HepG2 Attagene cis-factorial Oct reporter, mRNA; actives raise or lower the signal. In short, it runs like this: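 Readout is reporter transcript level from RT-PCR with fluorescent primer extension and capillary electrophoresis, fitted in both directions against DMSO. Transfected HepG2 reporter units report endogenous factor activity after 24 h dosing.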

The target of assay [5] is human Peroxisome Proliferator-activated Receptor alpha (PPARa), PPARA (gene 5465) (UniProt Q07869). Put plainly: ATG_PPARa_TRANS: Attagene TRANS-FACTORIAL HepG2 Assay for human Peroxisome Proliferator-activated Receptor alpha (PPARa) (AID 2283001; active = hit-call score of the fitted dose curve at least 0.9, where 1 is the maximum;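 as to AC50: potency for gain of reporter signal over DMSO so agonist or activator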). In short, it runs like this:
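HepG2 cells transiently transfected with multiplexed GAL4-UAS reporter units and chimeric NR-Gal4 constructs were dosed for 24 h. Reporter mRNA was measured by RT-PCR with fluorescent labelling and capillary electrophoresis; gain of signal fitted against DMSO.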

Assay [6] addresses human Peroxisome Proliferator-activated Receptor delta (PPARd), PPARD (gene 5467) (UniProt Q03181). The experiment in a line: ATG_PPARd_TRANS: Attagene TRANS-FACTORIAL HepG2 Assay for human Peroxisome Proliferator-activated Receptor delta (PPARd) (AID 2283002; active = hit-call score of the fitted dose curve at least 0.9, where 1 is the maximum). In short, it runs like this: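 HepG2 cells transiently transfected with multiplexed GAL4-UAS reporter units and exogenous chimeric NR-Gal4 proteins; 24 h compound exposure. Reporter mRNA measured by RT-PCR, 6-FAM labelling, HpaI digestion and capillary electrophoresis; gain of signal versus DMSO.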

In assay [7] the target is human Retinoic Acid Receptor beta (RARb), RARB (gene 5915) (UniProt P10826). The experiment in a line: ATG_RARb_TRANS: Attagene TRANS-FACTORIAL HepG2 Assay for human Retinoic Acid Receptor beta (AID 2283004; active = hit-call score of the fitted dose curve at least 0.9, where 1 is the maximum). In a few lines:
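HepG2 cells transiently transfected with multiplexed GAL4-UAS reporter units expressing chimeric NR–Gal4 fusions; 24 h compound exposure. Reporter mRNA quantified by RT-PCR, 6-FAM labelling, HpaI digestion and capillary electrophoresis; gain-of-signal fitted against DMSO baseline.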

The target in assay [8] is Retinoic acid receptor alpha (Homo sapiens) (UniProt P10276). Put plainly: ATG_RARa_TRANS: Attagene TRANS-FACTORIAL HepG2 Assay for human Retinoic Acid Receptor alpha (RARa) (AID 2283005; active = hit-call score of the fitted dose curve at least 0.9, where 1 is the maximum). In a few lines: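 HepG2 cells transiently transfected with multiple reporter units expressing chimeric RARα-GAL4 fusion, with GAL4-UAS-driven reporters. After 24 h compound exposure, reporter mRNA induction quantified by RT-PCR and capillary electrophoresis with fluorescent labeling; gain-of-signal fitted relative to DMSO control.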

Assay [9] addresses Peroxisome proliferator-activated receptor gamma (Homo sapiens) (UniProt P37231). The experiment in a line: ATG_PPARg_TRANS: Attagene TRANS-FACTORIAL HepG2 Assay for human Peroxisome Proliferator-activated Receptor-gamma (PPARg) (AID 2283007; active = hit-call score of the fitted dose curve at least 0.9, where 1 is the maximum). In short, it runs like this:
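Twenty-four hours after chemical dosing of transiently transfected HepG2 cells, isolated RNA was converted to cDNA, reporter sequences amplified and 6-FAM-labelled, then HpaI-digested and analysed by capillary electrophoresis. Signal increase against DMSO was fitted.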

In assay [10] the target is Nuclear receptor subfamily 1 group I member 2 (Homo sapiens) (UniProt O75469). The experiment in a line: ATG_PXR_TRANS: Attagene TRANS-FACTORIAL HepG2 Assay for human Pregnane X Receptor (PXR) (AID 2283008; active = hit-call score of the fitted dose curve at least 0.9, where 1 is the maximum). In a few lines:
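HepG2 cells transiently transfected with GAL4-UAS reporter units and PXR-Gal4 chimera, exposed 24 h. Reporter mRNA quantified by RT-PCR, fluorescent labelling, HpaI digestion and capillary electrophoresis; gain of signal vs DMSO.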

The target in assay [11] is Cellular tumor antigen p53 (Homo sapiens) (UniProt P04637). Put plainly: ATG_p53_CIS: Attagene CIS-FACTORIAL HepG2 Assay for human p53 Transcription Factor (AID 2282994). The conditions noted are these: HepG2 p53 cis-element reporter, Attagene mRNA; actives raise or lower the signal. In short, it runs like this: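 HepG2 cells transiently transfected with cis-regulated multiple reporter transcription units, dosed 24 h. Reporter mRNA measured by RT-PCR, 6-FAM primer extension, HpaI digestion and capillary electrophoresis; bidirectional fit relative to DMSO.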

Assay [12] has as its target human Retinoic Acid Receptor gamma (RARg), RARG (gene 5916) (UniProt P13631). Put plainly: ATG_RARg_TRANS: Attagene TRANS-FACTORIAL HepG2 Assay for human Retinoic Acid Receptor gamma (RARg) (AID 2283009; active = hit-call score of the fitted dose curve at least 0.9, where 1 is the maximum). In a few lines:
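HepG2 cells transiently transfected with multiplexed reporter units expressing chimeric RARg-GAL4 and GAL4-UAS-driven reporters; 24 h compound exposure. Reporter mRNA quantified by RT-PCR with fluorescent labelling and capillary electrophoresis; gain-of-signal fitted relative to DMSO baseline.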

For assay [13], the target named is human RAR-related Orphan Receptor beta (RORb), RORB (gene 6096) (UniProt Q92753). The experiment in a line: ATG_RORb_TRANS: Attagene TRANS-FACTORIAL HepG2 Assay for human RAR-related Orphan Receptor beta (RORb) (AID 2283010; active = hit-call score of the fitted dose curve at least 0.9, where 1 is the maximum). In a few lines: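 HepG2 cells were transiently transfected with multiplexed GAL4-UAS reporter units expressing chimeric nuclear receptor–GAL4 proteins, then dosed for 24 h. Reporter mRNA was quantified by RT-PCR with fluorescent labelling and capillary electrophoresis; gain of signal was fitted relative to DMSO.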

Records with an inconclusive call do not appear. Activity calls are given as the source filed them. The calls were made as follows, unless noted: active = hit-call score of the fitted dose curve at least 0.9, where 1 is the maximum; inactive = score below 0.9.

human Peroxisome Proliferator-activated Receptor alpha (PPARa), PPARA (gene 5465), sequence (Q07869 whole entry, looked up, the tested form may be a part): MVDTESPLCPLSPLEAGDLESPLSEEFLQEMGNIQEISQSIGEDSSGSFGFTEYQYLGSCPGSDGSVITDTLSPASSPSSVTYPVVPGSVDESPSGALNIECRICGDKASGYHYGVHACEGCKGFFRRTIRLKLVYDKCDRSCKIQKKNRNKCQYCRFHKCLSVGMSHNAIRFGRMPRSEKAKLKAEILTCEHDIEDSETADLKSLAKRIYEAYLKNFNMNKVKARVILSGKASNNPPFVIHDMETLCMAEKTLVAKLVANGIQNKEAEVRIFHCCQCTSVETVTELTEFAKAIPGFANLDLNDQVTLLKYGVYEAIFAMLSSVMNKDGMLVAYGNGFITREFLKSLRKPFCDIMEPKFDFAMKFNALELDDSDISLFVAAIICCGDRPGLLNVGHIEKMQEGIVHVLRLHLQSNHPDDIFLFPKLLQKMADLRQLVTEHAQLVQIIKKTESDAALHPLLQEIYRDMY
Myc proto-oncogene protein (Homo sapiens), sequence (P01106 whole entry, looked up): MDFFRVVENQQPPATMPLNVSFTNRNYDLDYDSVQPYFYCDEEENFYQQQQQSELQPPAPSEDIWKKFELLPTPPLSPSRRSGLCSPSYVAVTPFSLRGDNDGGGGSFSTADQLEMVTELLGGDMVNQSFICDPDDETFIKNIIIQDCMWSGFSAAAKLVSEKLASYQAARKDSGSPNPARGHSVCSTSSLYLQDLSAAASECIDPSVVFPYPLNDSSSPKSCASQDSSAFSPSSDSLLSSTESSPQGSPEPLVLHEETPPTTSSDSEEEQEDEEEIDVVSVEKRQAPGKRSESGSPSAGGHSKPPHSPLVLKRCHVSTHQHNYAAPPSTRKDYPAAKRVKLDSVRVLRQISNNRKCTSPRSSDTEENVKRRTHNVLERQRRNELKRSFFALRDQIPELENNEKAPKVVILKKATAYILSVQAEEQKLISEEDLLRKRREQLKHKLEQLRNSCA
human Retinoic Acid Receptor beta (RARb), RARB (gene 5915), sequence (P10826 whole entry, looked up, the tested form may be a part): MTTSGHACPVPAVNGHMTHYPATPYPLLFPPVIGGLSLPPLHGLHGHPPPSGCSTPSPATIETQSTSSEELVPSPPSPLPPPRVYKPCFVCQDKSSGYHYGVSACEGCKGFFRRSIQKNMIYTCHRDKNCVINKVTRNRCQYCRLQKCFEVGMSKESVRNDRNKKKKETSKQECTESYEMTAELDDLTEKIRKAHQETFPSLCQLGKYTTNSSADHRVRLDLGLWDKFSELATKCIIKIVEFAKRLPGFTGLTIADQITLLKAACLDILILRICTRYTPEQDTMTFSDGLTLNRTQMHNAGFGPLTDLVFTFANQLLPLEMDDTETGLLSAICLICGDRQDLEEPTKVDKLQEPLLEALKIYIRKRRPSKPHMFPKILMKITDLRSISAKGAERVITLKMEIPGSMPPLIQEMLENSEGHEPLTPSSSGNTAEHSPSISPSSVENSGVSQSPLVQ
human Retinoic Acid Receptor gamma (RARg), RARG (gene 5916), sequence (P13631 whole entry, looked up, the tested form may be a part): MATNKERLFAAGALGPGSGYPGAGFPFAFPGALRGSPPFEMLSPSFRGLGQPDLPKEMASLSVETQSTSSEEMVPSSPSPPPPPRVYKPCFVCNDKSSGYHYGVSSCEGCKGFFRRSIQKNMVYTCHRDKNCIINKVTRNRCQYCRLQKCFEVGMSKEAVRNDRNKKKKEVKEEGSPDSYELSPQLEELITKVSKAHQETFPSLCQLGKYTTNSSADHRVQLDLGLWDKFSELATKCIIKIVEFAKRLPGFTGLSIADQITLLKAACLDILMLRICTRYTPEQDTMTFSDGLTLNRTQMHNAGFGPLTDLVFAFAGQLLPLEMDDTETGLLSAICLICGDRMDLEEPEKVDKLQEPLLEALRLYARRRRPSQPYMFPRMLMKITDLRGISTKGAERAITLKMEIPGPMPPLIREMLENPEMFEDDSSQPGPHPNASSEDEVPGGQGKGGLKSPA
Peroxisome proliferator-activated receptor gamma (Homo sapiens), sequence (P37231 whole entry, looked up): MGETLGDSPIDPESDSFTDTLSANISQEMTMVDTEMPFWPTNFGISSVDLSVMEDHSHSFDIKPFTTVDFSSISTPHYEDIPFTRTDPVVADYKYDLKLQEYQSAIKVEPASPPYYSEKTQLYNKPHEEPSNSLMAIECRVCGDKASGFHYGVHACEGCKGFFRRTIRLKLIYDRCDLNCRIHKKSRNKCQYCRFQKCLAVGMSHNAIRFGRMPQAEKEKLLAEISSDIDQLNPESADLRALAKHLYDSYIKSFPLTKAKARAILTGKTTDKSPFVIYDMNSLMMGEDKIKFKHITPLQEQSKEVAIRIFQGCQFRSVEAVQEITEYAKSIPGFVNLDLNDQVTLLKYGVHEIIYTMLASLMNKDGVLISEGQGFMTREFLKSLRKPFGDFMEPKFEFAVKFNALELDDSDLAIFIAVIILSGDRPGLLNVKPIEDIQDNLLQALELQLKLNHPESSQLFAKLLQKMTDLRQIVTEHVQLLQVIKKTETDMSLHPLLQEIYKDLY
Cellular tumor antigen p53 (Homo sapiens), sequence (P04637 whole entry, looked up): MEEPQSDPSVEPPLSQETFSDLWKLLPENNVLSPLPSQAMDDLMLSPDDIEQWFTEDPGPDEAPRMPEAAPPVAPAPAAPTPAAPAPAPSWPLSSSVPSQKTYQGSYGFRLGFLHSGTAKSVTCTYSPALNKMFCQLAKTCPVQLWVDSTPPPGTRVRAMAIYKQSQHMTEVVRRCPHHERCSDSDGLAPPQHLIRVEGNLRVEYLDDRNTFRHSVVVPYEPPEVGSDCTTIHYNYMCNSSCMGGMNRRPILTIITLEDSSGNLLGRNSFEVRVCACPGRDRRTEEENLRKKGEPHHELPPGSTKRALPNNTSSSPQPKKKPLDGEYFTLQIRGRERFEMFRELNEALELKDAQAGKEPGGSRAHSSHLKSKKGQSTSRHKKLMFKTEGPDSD
Nuclear receptor subfamily 1 group I member 2 (Homo sapiens), sequence (O75469 whole entry, looked up, the tested form may be a part): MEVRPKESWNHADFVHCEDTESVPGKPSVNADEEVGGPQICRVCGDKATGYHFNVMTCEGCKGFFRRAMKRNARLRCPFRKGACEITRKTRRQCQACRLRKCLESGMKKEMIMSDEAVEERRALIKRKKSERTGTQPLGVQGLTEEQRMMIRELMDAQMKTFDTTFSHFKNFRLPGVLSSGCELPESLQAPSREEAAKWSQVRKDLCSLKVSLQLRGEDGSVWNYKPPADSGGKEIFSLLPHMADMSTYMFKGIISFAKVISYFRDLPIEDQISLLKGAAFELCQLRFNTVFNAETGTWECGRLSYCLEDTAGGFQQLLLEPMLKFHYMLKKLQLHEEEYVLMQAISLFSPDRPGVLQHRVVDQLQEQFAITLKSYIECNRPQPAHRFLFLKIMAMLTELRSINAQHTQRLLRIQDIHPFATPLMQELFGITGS
human RAR-related Orphan Receptor beta (RORb), RORB (gene 6096), sequence (Q92753 whole entry, looked up, the tested form may be a part): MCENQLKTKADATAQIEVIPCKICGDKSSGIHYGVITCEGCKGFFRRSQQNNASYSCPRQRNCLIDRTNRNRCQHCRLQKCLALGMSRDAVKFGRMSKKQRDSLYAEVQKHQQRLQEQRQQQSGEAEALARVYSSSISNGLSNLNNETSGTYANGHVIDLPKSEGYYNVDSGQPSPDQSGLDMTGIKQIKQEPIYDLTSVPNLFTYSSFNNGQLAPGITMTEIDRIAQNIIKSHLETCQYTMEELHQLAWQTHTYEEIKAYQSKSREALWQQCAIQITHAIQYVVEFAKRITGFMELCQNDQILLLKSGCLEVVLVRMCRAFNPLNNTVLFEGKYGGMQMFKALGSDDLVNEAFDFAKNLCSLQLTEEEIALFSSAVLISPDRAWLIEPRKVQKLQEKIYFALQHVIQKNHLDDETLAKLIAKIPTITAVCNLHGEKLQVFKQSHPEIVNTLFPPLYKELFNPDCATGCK
human Peroxisome Proliferator-activated Receptor delta (PPARd), PPARD (gene 5467), sequence (Q03181 whole entry, looked up, the tested form may be a part): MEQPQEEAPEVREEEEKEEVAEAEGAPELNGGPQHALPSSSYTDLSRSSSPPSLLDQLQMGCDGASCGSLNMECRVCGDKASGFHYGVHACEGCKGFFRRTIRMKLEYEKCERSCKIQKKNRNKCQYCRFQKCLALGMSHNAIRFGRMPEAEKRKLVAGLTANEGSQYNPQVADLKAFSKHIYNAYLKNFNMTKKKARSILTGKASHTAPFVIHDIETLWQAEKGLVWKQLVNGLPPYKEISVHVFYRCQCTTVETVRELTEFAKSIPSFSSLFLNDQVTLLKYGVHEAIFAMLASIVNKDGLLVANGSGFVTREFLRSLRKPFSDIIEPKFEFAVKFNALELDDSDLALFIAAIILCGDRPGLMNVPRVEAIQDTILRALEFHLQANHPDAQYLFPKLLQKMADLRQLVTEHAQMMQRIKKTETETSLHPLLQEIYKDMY
Retinoic acid receptor alpha (Homo sapiens), sequence (P10276 whole entry, looked up, the tested form may be a part): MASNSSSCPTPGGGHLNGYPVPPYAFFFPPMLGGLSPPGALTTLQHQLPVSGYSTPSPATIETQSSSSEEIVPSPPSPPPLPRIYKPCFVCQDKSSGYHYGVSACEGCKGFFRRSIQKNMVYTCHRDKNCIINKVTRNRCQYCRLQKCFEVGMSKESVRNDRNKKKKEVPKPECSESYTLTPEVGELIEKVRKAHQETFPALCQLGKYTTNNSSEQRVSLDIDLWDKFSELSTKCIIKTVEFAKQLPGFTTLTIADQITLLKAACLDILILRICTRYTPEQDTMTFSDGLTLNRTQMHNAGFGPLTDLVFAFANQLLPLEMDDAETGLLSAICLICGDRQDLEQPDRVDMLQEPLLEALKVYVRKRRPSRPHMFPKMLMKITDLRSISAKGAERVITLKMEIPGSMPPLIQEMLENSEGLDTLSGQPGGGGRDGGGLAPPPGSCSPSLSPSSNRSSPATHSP

Regarding `Nc1ccc2cc(S(=O)(=O)O)cc(O)c2c1N=Nc1ccccc1C(F)(F)F`, the outcome in assay [1], in assay [2], in assay [3], in assay [4], in assay [5] and in assay [6] was inactive. Further, the compound was classed as inactive in assay [7], in assay [8], in assay [9] and in [10].

With `COC(C)(C)CCO`, the result in assay [1], in assay [2], in assay [3], in [11], in [5] and in assay [6] was inactive. In addition, the call in assay [7] and in [10] was inactive.

Regarding `Cc1ccc(C)o1`, the compound was classed as inactive in assay [1], in [2], in assay [3], in assay [4], in assay [11] and in assay [6]. The compound was classed as inactive in assay [12].

Consider `COc1ccccc1[N+](=O)[O-]`, for which the compound was classed as inactive in assay [1], in assay [2], in assay [3], in [4], in assay [11] and in assay [10].

Take `CC(C)OCCO`: the compound was classed as inactive in assay [1], in assay [2], in assay [3], in assay [4], in [11] and in assay [7]. The outcome in assay [10] and in assay [13] was inactive.

Turning to `CCCC(=O)c1ccccc1`, the compound was called inactive in assay [1], in assay [2], in assay [3], in assay [4], in assay [11] and in assay [9]. In addition, the outcome in [10] and in [13] was inactive.

Consider `CCOC(=O)COC(=O)c1cc(Oc2ccc(C(F)(F)F)cc2Cl)ccc1[N+](=O)[O-]`, for which the outcome in [1], in assay [2], in assay [3], in assay [11], in assay [6] and in [12] was inactive. Besides, the AC50 was 14.5 µM (active) in assay [5], 11.1 µM (active) in assay [9] and 22.2 µM (active) in assay [10].

`O=Cc1ccccc1S(=O)(=O)O`: the result in [1], in assay [2], in assay [3], in assay [4], in assay [6] and in assay [9] was inactive.

For the compound `CN1CCOCC1`, the call in [1], in [2], in assay [3], in [4], in assay [11] and in assay [7] was inactive. The outcome in assay [8], in assay [12] and in assay [13] was inactive.

The record behind these values is PubChem BioAssay (EPA / NIEHS).
